In all, about 4,000 sequences were measured (“arbitrary fluorescence units”: median about 830, highest 2% from about 6,500 on). What follows is part of a selection rich in the highest values, with near analogues and random picks from the rest.

Our source for the RUNX1 binding intensity values is the supplement of paper PMC10681739.

For the test, the target named is RUNX1 (UniProt Q01196). Kind of test: RUNX1 binding intensity (PBM fluorescence), RUNX1 alone (arbitrary fluorescence units); higher = stronger binding. The settings on record: RUNX1 concentration 2 nM; ETS1 concentration 0 nM. Here is the method: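 gcPBM on 36-bp genomic-derived probes (partner site mutated) containing one RUNX1 site and no ETS1 site. Recombinant human RUNX1 (2 nM) was incubated alone or with ETS1 (25 nM) and detected by anti-RUNX1 antibody fluorescence. Values are medians over 4 replicate spots (not normalised). The probes sit in constant array flanks that are not printed.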
Chain of RUNX1 (Q01196 whole entry): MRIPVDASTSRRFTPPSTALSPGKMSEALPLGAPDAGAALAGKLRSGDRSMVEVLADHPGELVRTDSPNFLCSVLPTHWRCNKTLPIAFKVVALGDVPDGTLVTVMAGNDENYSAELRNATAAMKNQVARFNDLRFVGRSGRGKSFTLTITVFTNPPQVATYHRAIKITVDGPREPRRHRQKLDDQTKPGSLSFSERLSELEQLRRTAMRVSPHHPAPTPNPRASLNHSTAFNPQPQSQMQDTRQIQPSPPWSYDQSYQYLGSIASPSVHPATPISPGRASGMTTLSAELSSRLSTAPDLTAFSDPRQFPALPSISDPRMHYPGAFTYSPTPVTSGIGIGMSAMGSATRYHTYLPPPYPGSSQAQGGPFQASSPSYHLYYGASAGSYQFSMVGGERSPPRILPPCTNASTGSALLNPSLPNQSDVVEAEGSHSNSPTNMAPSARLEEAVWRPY
In the case of GCTCTGGCCGAAGATGTCCCTGCGGTGCAGCTGCCG, the RUNX1 binding intensity came to 796. To AACCCCTTGCACCGCGGACACAGCTTCTTCTTCCCC belongs 1080. In the case of CGTTTACTGTGGCTGCAGCTCTCCCCACCCACACAC, the RUNX1 binding intensity amounted to 979. To ACCCACTTGCTGTTAGAGCATCTTTGCAACCACAGG belongs 729; to GCAACCGCACTCCGAAAGCTCTGGGCCTGAAGAGTC, 943; to GCAATCTTGACCACAACATGGAGACAGGCAATCAAA, 1540. TCGTGAAAAAGGAGGTGGATAAAGTGGTTACGGCAA yielded an RUNX1 binding intensity of 779.

With TCAAGAAAACAGTAAACTCTCAAAACCAAGTTCTGA, the RUNX1 binding intensity was found to be 736. To GGCTTACGGCGGGGTACCCTCCTCTGTGGGCGGGGC belongs 715; to AGCGCCACCGCAGTGATGCAAGTCGGCAGTTGTAGT, 926. As for TAGGTCTGTGGGTGACGTCTGTTTACTGTGATTGAA, the figure is 842; as for TGCGCCGGGAGTGCATGAGCTGCCGATGTGGTGCTT, 697; as for GCAGAAACAGAAAGAGACAGGGCTGACCGCAGCAGG, 1360. With GCTTTGCAGTGTCCTCTATGGAACACCACACACAGT, the RUNX1 binding intensity amounted to 809. To TAGGGGGGCGCGGTGAGCCCCGGCGGGAATCGAAGC belongs 716; to GGGCAGGCCGTATGTGGGAGACCACAAAGCCCAAGG, 787. As for CACCCGAACTGAAACACCTGCGGCTGAGGGGAGGGG, the figure is 1030. For the sequence TATTCAGCAGCAAAGGAGAGAGTCTGTGGTATCTGC, the RUNX1 binding intensity worked out at 708. As to GAGGTGGTCAGAGCCTCCCTTGACATGAAACAAGAA, the RUNX1 binding intensity was 724. Consider CACCTCCCACTCACCACAGAGTTTCATGGTGTTTTA, for which the RUNX1 binding intensity stood at 1090. To TCCCTCCTTGCGCTCTGGTTTTGTGGTTGCTTGCTG belongs 1120. As for AAGAAAGGTTCCAGCCTGCGCCCTGCTACCGCGGCG, the figure is 738. TCCACAATTCCCAGGAGTCTCTGCGGCCGCGCGGAG displayed an RUNX1 binding intensity of 830.

For CATTGTGGGCGCTGTAGTCCAGCTGGAACCTGTTTG, the RUNX1 binding intensity turned out to be 760.

For the sequence CTCGGGATTTGTGGTCCACCCGGCTGAACTCGCGGC, the RUNX1 binding intensity worked out at 788. To CGTCCCCGCAAAGCCGCGGCAGAAACTCCCGGCGGT belongs 1270. To ACTTGACTGCCTGTGGGGTGTGTGGTGTCTGCACTT belongs 822. The sequence GACTCGCTCTGCGGCCCCACGCAGGGAGCCTCCTTG had an RUNX1 binding intensity of 905.

CGTTTACTGTCTGGGACTGCGCCCACGCGGTCACGT showed an RUNX1 binding intensity of 871.

Regarding TCGGGAGGTGGCATGCTGACTCACCTGTGGCTTGTT, the RUNX1 binding intensity worked out at 797.

The sequence GTAGTAAGTTGTGGTTAAAAGAGAGGACGTTCAGAG registered an RUNX1 binding intensity of 7590. As for AGTGCTGTGGTTTGACTTTGTTTTTACTGTAGCCAG, the figure is 1880; as for TGGCTACCCGAAAGGCGCGTTGGCTGCGGCTACGCA, 733. For the sequence TGATCAGGCAGGAGAAGCGCAGAGGTGGACCCGCAA, the RUNX1 binding intensity amounted to 751. CAGTCGCCAGAAACCACAGCACTTCGGCCTGCTTCA displayed an RUNX1 binding intensity of 1480. As for CACCCCGCCTCTGCGGGACCACTTCAGGCGCCTTCT, the figure is 876.

GAGCGCGGCACTCGCCACGGTAAGGATTACCACAGG returned an RUNX1 binding intensity of 742. To GACAGTTTTCGGGCCTAGTTTGCGGCTGCTCCTGCC belongs 891. To TTGCACTCTGCGGGGACGGGAGAAGGAACGAAAAAT belongs 805; to CTTCTTGCTGCTGAGACTGATACAGCCCGCAAAGCT, 816. To ACCCCAAGCCCACAAACCCACCTGAAGGAACCAACT belongs 1200.

The sequence GTCGCCGGGATCACCGCAAACGCTTGCTGCTTGCGC came in with an RUNX1 binding intensity of 1190.

On to CTTGTGGCTCCTTTCCACCCGCCCCGTAAGCCGGCC, for which the RUNX1 binding intensity is 930.

GTTTTCAAGGCAGCAAGTGGCTGTGGTGGCACGGAG displayed an RUNX1 binding intensity of 837. As for AGATTCTAGGCAGTGTCTGTAGCCGCAGCTGAGGGT, the figure is 736; as for CTGGAACCGCAGGATCCTTGCTGCGTCCTCTCGGTC, 2340. The sequence TCCGCTTCTGTGGTCTGATCTTGCTGGGGCTGAACC yielded an RUNX1 binding intensity of 1090. As for GGTCTGGAGGACGTTTGCAGCTGCTGTGGGTGGTGG, the figure is 787; as for TCGCTTACGGTGTCGGTTACAGACTGTGGTTGCCAT, 812. Consider AGGGTTTGTGGGACCTGGTGACTCACGGGATCTGGG, for which the RUNX1 binding intensity was 703.
